# Test results reported in the supplement of paper PMC4466140.
# Columns and labels:
# Test in all cases: SPOT peptide array binding signal intensity (averaged, normalized) (arbitrary units (background-subtracted, floor 0; scale differs between SH3 domains)); higher = stronger binding of the SH3 domain to the peptide
# [1] = biological target: AgAbp1
# Outline: (§1)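 Spot intensities were captured after detection with anti-GST antibody, an HRP-linked anti-mouse secondary and luminol, and quantified with Genespotter. The probes were GST-fused SH3 domains from four yeast species, produced in E. coli BL21(DE3), purified on glutathione Sepharose and incubated at 10 μg/ml overnight at 4°C on cellulose-bound synthetic 15-mer peptides with cysteines replaced by serines. Binding signal is the normalized, background-subtracted spot intensity averaged over replicates, and its arbitrary units differ between domains.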
# [2] = biological target: AgBbc1
# Outline: as §1
# [3] = biological target: AgBem1-D1
# Outline: as §1
# [4] = biological target: AgBzz1-D1
# Outline: as §1
# [5] = biological target: AgBzz1-D2
# Outline: as §1
# [6] = biological target: AgCyk3
# Outline: as §1
# [7] = biological target: AgFus1
# Outline: as §1
# [8] = biological target: AgHof1
# Outline: as §1
# [9] = biological target: AgHse1
# Outline: as §1
# [10] = biological target: AgLsb1
# Outline: as §1
# [11] = biological target: AgLsb4
# Outline: as §1
# [12] = biological target: AgMyo5
# Outline: as §1
# [13] = biological target: AgNbp2
# Outline: as §1
# [14] = biological target: AgRvs167
# Outline: as §1
# [15] = biological target: AgSho1
# Outline: as §1
# [16] = biological target: AgSla1-D1-D2
# Outline: as §1
# [17] = biological target: AgSla1-D3
# Outline: as §1
# [18] = biological target: CaAbp1-D1
# Outline: as §1
# [19] = biological target: CaAbp1-D2
# Outline: as §1
# [20] = biological target: CaBbc1
# Outline: as §1
# [21] = biological target: CaBem1-D1
# Outline: as §1
# [22] = biological target: CaBzz1-D1
# Outline: as §1
# [23] = biological target: CaBzz1-D2
# Outline: as §1
# [24] = biological target: CaCyk3
# Outline: as §1
# [25] = biological target: CaFus1
# Outline: as §1
# [26] = biological target: CaHof1
# Outline: as §1
# [27] = biological target: CaHse1
# Outline: as §1
# [28] = biological target: CaLsb1
# Outline: as §1
# [29] = biological target: CaLsb4
# Outline: as §1
# [30] = biological target: CaMyo5
# Outline: as §1
# [31] = biological target: CaNbp2
# Outline: as §1
# [32] = biological target: CaRvs167
# Outline: as §1
# [33] = biological target: CaRvs167-3
# Outline: as §1
# [34] = biological target: CaSho1
# Outline: as §1
# [35] = biological target: CaSla1-D1-D2
# Outline: as §1
# [36] = biological target: CaSla1-D3
# Outline: as §1
# [37] = biological target: ScAbp1
# Outline: as §1
# [38] = biological target: ScBbc1
# Outline: as §1
# [39] = biological target: ScBem1-D1
# Outline: as §1
# [40] = biological target: ScBzz1-D1
# Outline: as §1
# [41] = biological target: ScBzz1-D2
# Outline: as §1
# [42] = biological target: ScCyk3
# Outline: as §1
# [43] = biological target: ScFus1
# Outline: as §1
# [44] = biological target: ScHof1
# Outline: as §1
# [45] = biological target: ScHse1
# Outline: as §1
# [46] = biological target: ScLsb1
# Outline: as §1
# [47] = biological target: ScLsb2
# Outline: as §1
# [48] = biological target: ScLsb3
# Outline: as §1
# [49] = biological target: ScLsb4
# Outline: as §1
# [50] = biological target: ScMyo3
# Outline: as §1
# [51] = biological target: ScMyo5
# Outline: as §1
# [52] = biological target: ScNbp2
# Outline: as §1
# [53] = biological target: ScPex13
# Outline: as §1
# [54] = biological target: ScRvs167
# Outline: as §1
# [55] = biological target: ScSho1
# Outline: as §1
# [56] = biological target: ScSla1-D1-D2
# Outline: as §1
# [57] = biological target: ScSla1-D3
# Outline: as §1
# [58] = biological target: SpAbp1-D1
# Outline: as §1
# [59] = biological target: SpBbc1
# Outline: as §1
# [60] = biological target: SpBzz1-D1
# Outline: as §1
# [61] = biological target: SpBzz1-D2
# Outline: as §1
# [62] = biological target: SpCyk3
# Outline: as §1
# [63] = biological target: SpHof1
# Outline: as §1
# [64] = biological target: SpHof1-2
# Outline: as §1
# [65] = biological target: SpHof1-3
# Outline: as §1
# [66] = biological target: SpHse1
# Outline: as §1
# [67] = biological target: SpLsb1
# Outline: as §1
# [68] = biological target: SpLsb4
# Outline: as §1
# [69] = biological target: SpMyo1
# Outline: as §1
# [70] = biological target: SpNbp2
# Outline: as §1
# [71] = biological target: SpPex13
# Outline: as §1
# [72] = biological target: SpRvs167
# Outline: as §1
# [73] = biological target: SpSla1-D1-D2
# Outline: as §1
# [74] = biological target: SpSla1-D3
# Outline: as §1
binder,measurement,setting,value
LFMKGTPEFPKSGFS,SPOT peptide array binding signal intensity,[1],≤ 0
same,SPOT peptide array binding signal intensity,[2],12.5
same,SPOT peptide array binding signal intensity,[3],224
same,SPOT peptide array binding signal intensity,[4],8.5
same,SPOT peptide array binding signal intensity,[5],7
same,SPOT peptide array binding signal intensity,[6],≤ 0
same,SPOT peptide array binding signal intensity,[7],479
same,SPOT peptide array binding signal intensity,[8],7
same,SPOT peptide array binding signal intensity,[9],104
same,SPOT peptide array binding signal intensity,[10],≤ 0
same,SPOT peptide array binding signal intensity,[11],5
same,SPOT peptide array binding signal intensity,[12],5
same,SPOT peptide array binding signal intensity,[13],208
same,SPOT peptide array binding signal intensity,[14],0.667
same,SPOT peptide array binding signal intensity,[15],248
same,SPOT peptide array binding signal intensity,[16],4
same,SPOT peptide array binding signal intensity,[17],5
same,SPOT peptide array binding signal intensity,[18],291
same,SPOT peptide array binding signal intensity,[19],224
same,SPOT peptide array binding signal intensity,[20],40.5
same,SPOT peptide array binding signal intensity,[21],272
same,SPOT peptide array binding signal intensity,[22],182
same,SPOT peptide array binding signal intensity,[23],58.8
same,SPOT peptide array binding signal intensity,[24],7.5
same,SPOT peptide array binding signal intensity,[25],914
same,SPOT peptide array binding signal intensity,[26],≤ 0
same,SPOT peptide array binding signal intensity,[27],113
same,SPOT peptide array binding signal intensity,[28],3.5
same,SPOT peptide array binding signal intensity,[29],196
same,SPOT peptide array binding signal intensity,[30],40.2
same,SPOT peptide array binding signal intensity,[31],611
same,SPOT peptide array binding signal intensity,[32],75
same,SPOT peptide array binding signal intensity,[33],1.5
same,SPOT peptide array binding signal intensity,[34],1200
same,SPOT peptide array binding signal intensity,[35],90
same,SPOT peptide array binding signal intensity,[36],289
same,SPOT peptide array binding signal intensity,[37],6.5
same,SPOT peptide array binding signal intensity,[38],≤ 0
same,SPOT peptide array binding signal intensity,[39],16
same,SPOT peptide array binding signal intensity,[40],20.5
same,SPOT peptide array binding signal intensity,[41],11.5
same,SPOT peptide array binding signal intensity,[42],1
same,SPOT peptide array binding signal intensity,[43],738
same,SPOT peptide array binding signal intensity,[44],≤ 0
same,SPOT peptide array binding signal intensity,[45],17.5
same,SPOT peptide array binding signal intensity,[46],19
same,SPOT peptide array binding signal intensity,[47],≤ 0
same,SPOT peptide array binding signal intensity,[48],197
same,SPOT peptide array binding signal intensity,[49],92.5
same,SPOT peptide array binding signal intensity,[50],21
same,SPOT peptide array binding signal intensity,[51],2
same,SPOT peptide array binding signal intensity,[52],212
same,SPOT peptide array binding signal intensity,[53],394
same,SPOT peptide array binding signal intensity,[54],32
same,SPOT peptide array binding signal intensity,[55],658
same,SPOT peptide array binding signal intensity,[56],176
same,SPOT peptide array binding signal intensity,[57],490
same,SPOT peptide array binding signal intensity,[58],52.5
same,SPOT peptide array binding signal intensity,[59],≤ 0
same,SPOT peptide array binding signal intensity,[60],140
same,SPOT peptide array binding signal intensity,[61],16.5
same,SPOT peptide array binding signal intensity,[62],≤ 0
same,SPOT peptide array binding signal intensity,[63],19
same,SPOT peptide array binding signal intensity,[64],18.8
same,SPOT peptide array binding signal intensity,[65],78
same,SPOT peptide array binding signal intensity,[66],335
same,SPOT peptide array binding signal intensity,[67],≤ 0
same,SPOT peptide array binding signal intensity,[68],629
same,SPOT peptide array binding signal intensity,[69],22.8
same,SPOT peptide array binding signal intensity,[70],100
same,SPOT peptide array binding signal intensity,[71],28
same,SPOT peptide array binding signal intensity,[72],30.8
same,SPOT peptide array binding signal intensity,[73],8
same,SPOT peptide array binding signal intensity,[74],253
AIPPPVPNRPGGTTN,SPOT peptide array binding signal intensity,[1],≤ 0
same,SPOT peptide array binding signal intensity,[2],1380
same,SPOT peptide array binding signal intensity,[3],≤ 0
same,SPOT peptide array binding signal intensity,[4],61
same,SPOT peptide array binding signal intensity,[5],≤ 0
same,SPOT peptide array binding signal intensity,[6],≤ 0
same,SPOT peptide array binding signal intensity,[7],≤ 0
same,SPOT peptide array binding signal intensity,[8],≤ 0
same,SPOT peptide array binding signal intensity,[9],13
same,SPOT peptide array binding signal intensity,[10],373
same,SPOT peptide array binding signal intensity,[11],1024
same,SPOT peptide array binding signal intensity,[12],3.5
same,SPOT peptide array binding signal intensity,[13],≤ 0
same,SPOT peptide array binding signal intensity,[14],269
same,SPOT peptide array binding signal intensity,[15],≤ 0
same,SPOT peptide array binding signal intensity,[16],≤ 0
same,SPOT peptide array binding signal intensity,[17],≤ 0
same,SPOT peptide array binding signal intensity,[18],≤ 0
same,SPOT peptide array binding signal intensity,[19],≤ 0
same,SPOT peptide array binding signal intensity,[20],2040
same,SPOT peptide array binding signal intensity,[21],0.5
same,SPOT peptide array binding signal intensity,[22],570
same,SPOT peptide array binding signal intensity,[23],79
same,SPOT peptide array binding signal intensity,[24],192
same,SPOT peptide array binding signal intensity,[25],≤ 0
same,SPOT peptide array binding signal intensity,[26],0.5
same,SPOT peptide array binding signal intensity,[27],1.75
same,SPOT peptide array binding signal intensity,[28],1
same,SPOT peptide array binding signal intensity,[29],2490
same,SPOT peptide array binding signal intensity,[30],≤ 0
same,SPOT peptide array binding signal intensity,[31],1
same,SPOT peptide array binding signal intensity,[32],1180
same,SPOT peptide array binding signal intensity,[33],1.25
same,SPOT peptide array binding signal intensity,[34],7
same,SPOT peptide array binding signal intensity,[35],≤ 0
same,SPOT peptide array binding signal intensity,[36],≤ 0
same,SPOT peptide array binding signal intensity,[37],≤ 0
same,SPOT peptide array binding signal intensity,[38],515
same,SPOT peptide array binding signal intensity,[39],≤ 0
same,SPOT peptide array binding signal intensity,[40],5
same,SPOT peptide array binding signal intensity,[41],1.5
same,SPOT peptide array binding signal intensity,[42],≤ 0
same,SPOT peptide array binding signal intensity,[43],≤ 0
same,SPOT peptide array binding signal intensity,[44],3
same,SPOT peptide array binding signal intensity,[45],8
same,SPOT peptide array binding signal intensity,[46],1120
same,SPOT peptide array binding signal intensity,[47],302
same,SPOT peptide array binding signal intensity,[48],1950
same,SPOT peptide array binding signal intensity,[49],857
same,SPOT peptide array binding signal intensity,[50],26
same,SPOT peptide array binding signal intensity,[51],1.75
same,SPOT peptide array binding signal intensity,[52],15
same,SPOT peptide array binding signal intensity,[53],858
same,SPOT peptide array binding signal intensity,[54],1860
same,SPOT peptide array binding signal intensity,[55],≤ 0
same,SPOT peptide array binding signal intensity,[56],13.5
same,SPOT peptide array binding signal intensity,[57],≤ 0
same,SPOT peptide array binding signal intensity,[58],≤ 0
same,SPOT peptide array binding signal intensity,[59],358
same,SPOT peptide array binding signal intensity,[60],146
